Reference: ChEMBL document CHEMBL1961873, “Compounds: GSK PKIS; Assays: Nanosyn kinase panel” (2012)

These compounds were tested against 5'-AMP-activated protein kinase catalytic subunit alpha-2 (Homo sapiens) (UniProt P54646). Conditions: at 1 µM.
Chain of 5'-AMP-activated protein kinase catalytic subunit alpha-2 (Homo sapiens) (P54646 whole entry, looked up): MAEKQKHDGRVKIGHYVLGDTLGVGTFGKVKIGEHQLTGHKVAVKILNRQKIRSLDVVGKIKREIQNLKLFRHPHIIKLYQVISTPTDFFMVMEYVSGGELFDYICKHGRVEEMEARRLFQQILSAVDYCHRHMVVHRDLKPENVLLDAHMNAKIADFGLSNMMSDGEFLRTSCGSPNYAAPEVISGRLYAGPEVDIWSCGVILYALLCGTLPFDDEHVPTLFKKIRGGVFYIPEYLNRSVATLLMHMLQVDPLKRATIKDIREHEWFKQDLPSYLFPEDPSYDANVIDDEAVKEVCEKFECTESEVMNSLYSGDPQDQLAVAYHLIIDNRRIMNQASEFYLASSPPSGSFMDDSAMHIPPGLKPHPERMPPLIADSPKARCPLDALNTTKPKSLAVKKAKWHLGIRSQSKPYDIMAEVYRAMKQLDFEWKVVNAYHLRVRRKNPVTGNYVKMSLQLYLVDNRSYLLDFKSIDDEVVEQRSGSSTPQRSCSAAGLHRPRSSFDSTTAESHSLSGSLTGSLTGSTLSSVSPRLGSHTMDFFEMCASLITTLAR

| Structure (SMILES) | inhibition |
| --- | --- |
| CCCN1CCC(Oc2cc(Nc3nc(Nc4cccc(F)c4C(N)=O)c4cc[nH]c4n3)c(OC)cc2Cl)CC1 | 6.28% |
| COc1cc(C)c(NC(=O)CN(C)C)cc1Nc1nc(Nc2cccc(F)c2C(N)=O)c2cc[nH]c2n1 | 4.27% |
| CC1=C(C(=O)Nc2ccc3[nH]ncc3c2)C(c2ccc(Cl)c(Cl)c2)CC(=O)N1 (stereo unspecified) | 7.05% |
| CCn1c(-c2nonc2N)nc2cncc(C(=O)N3CC[C@H](N)C3)c21 | 6.01% |
| NS(=O)(=O)c1ccc(N/N=C2\C(=O)Nc3ccc(C(=O)NCCc4c[nH]cn4)cc32)cc1 | 63.6% |
| CCCN1CCC=C(c2ccc(Nc3nc(Nc4ccccc4C(N)=O)c4cc[nH]c4n3)c(C)c2)C1 | 14.5% |
| CCn1c(-c2nonc2N)nc2cncc(C(=O)N3CCNCC3)c21 | 3.25% |
| Nc1nc(-c2ccc3c(c2)C(=Cc2cc(Br)c(O)c(Br)c2)C(=O)N3)cs1 | 1.63% |
| COc1ccc2cc(-c3c(-c4ccncc4)nc(-c4ccc([S+](C)[O-])cc4)n3C)ccc2c1 (stereo unspecified) | 3.34% |
| CC(C)=Cc1cccc2c1/C(=N/Nc1ccc(S(N)(=O)=O)cc1)C(=O)N2 | 40.2% |
| CS(=O)(=O)CCNCc1nc(-c2ccc3ncnc(Nc4ccc(F)c(Cl)c4)c3c2)cs1 | 1.32% |
| NC(=O)c1ccc(-c2nc(-c3ccccn3)c(-c3ccc4c(c3)OCO4)[nH]2)cc1 | 2.23% |
| COC(=O)Nc1nc2cc(Oc3cccc(NC(=O)Nc4cc(C(F)(F)F)ccc4F)c3)ccc2[nH]1 | 3.68% |
| Cc1nnc(-c2ccc(C)c(-c3ccc(C(=O)Nc4cccc(C#N)c4)cc3)c2)o1 | 2.95% |
| COc1ccc(-c2ccncc2)cc1C(N)=O | 4.51% |
| CC(=O)Nc1cccc(C#Cc2cncnc2Nc2ccc(OCc3cccc(F)c3)c(Cl)c2)n1 | -0.66% |
| Cc1ccc(C(=O)NC2CCCCC2)cc1-c1ccc(C(=O)NCC2CC2)cc1 | 1.51% |

| Structure (SMILES) | inhibition |
| --- | --- |
| COc1ccc(-c2nn3ncccc3c2-c2ccnc(Nc3ccc(Cl)c(C(F)(F)F)c3)n2)cc1 | -8.45% |
| CC1=C(C(=O)Nc2ccc3[nH]ncc3c2)C(c2ccc(F)cc2)NC(=O)N1 (stereo unspecified) | 5.96% |
| COc1cc2ncn(-c3cc(O[C@@H](C)c4ccccc4Cl)c(C(N)=O)s3)c2cc1OC | 5.06% |
| CS(=O)(=O)CCN(CC#N)Cc1ccc(-c2ccc3ncnc(Nc4ccc(OCc5cccc(F)c5)c(Cl)c4)c3c2)o1 | -0.61% |
| O=C1NC(=O)C(c2ccccc2Cl)=C1Nc1cccc(O)c1 | 4.22% |
| COc1ccc(-c2coc3ncnc(N)c23)cc1 | 5.94% |
| CS(=O)(=O)CCNCc1ccc(-c2ccc3ncnc(Nc4ccc(OCc5ccccc5)c(Cl)c4)c3c2)o1 | 0.49% |
| COc1cc2ncn(-c3cc(O[C@H](C)c4ccccc4Cl)c(C(N)=O)s3)c2cc1OC | 8.68% |
| CCn1c(-c2nonc2N)nc2cnc(Oc3cccc(NC(=O)c4ccc(OCCN5CCOCC5)cc4)c3)cc21 | 3.43% |
| CCn1c(-c2nonc2N)nc2c(N3CCCC3)nccc21 | 0.77% |
| Cc1nn(C)c2cc(N(C)c3ccnc(Nc4cccc(S(N)(=O)=O)c4)n3)ccc12 | 3.54% |
| Fc1cccc(COc2ccc(Nc3ncnc4cc(-c5ccc[nH]5)sc34)cc2Cl)c1 | 3.27% |
| CCn1c(-c2nonc2N)nc2c(C#CC(C)(C)O)nc(CN3CCCC3)cc21 | 6.62% |
| O=C1Nc2ccc(C(=O)c3ccco3)cc2C1=Cc1cc(Cl)c(O)c(Cl)c1 | 10.8% |
| CC1=C(C(=O)Nc2ccc3[nH]ncc3c2)C(c2ccc3ccccc3c2)CC(=O)N1 (stereo unspecified) | 11.5% |
| Fc1cccc(COc2ccc(Nc3ncnc4sc(-c5cccs5)cc34)cc2Cl)c1 | 0.62% |

These compounds were tested against T1, NUAK family SNF1-like kinase 1 (Homo sapiens) (UniProt O60285). Conditions: at 0.1 µM.
T1 sequence (whole entry): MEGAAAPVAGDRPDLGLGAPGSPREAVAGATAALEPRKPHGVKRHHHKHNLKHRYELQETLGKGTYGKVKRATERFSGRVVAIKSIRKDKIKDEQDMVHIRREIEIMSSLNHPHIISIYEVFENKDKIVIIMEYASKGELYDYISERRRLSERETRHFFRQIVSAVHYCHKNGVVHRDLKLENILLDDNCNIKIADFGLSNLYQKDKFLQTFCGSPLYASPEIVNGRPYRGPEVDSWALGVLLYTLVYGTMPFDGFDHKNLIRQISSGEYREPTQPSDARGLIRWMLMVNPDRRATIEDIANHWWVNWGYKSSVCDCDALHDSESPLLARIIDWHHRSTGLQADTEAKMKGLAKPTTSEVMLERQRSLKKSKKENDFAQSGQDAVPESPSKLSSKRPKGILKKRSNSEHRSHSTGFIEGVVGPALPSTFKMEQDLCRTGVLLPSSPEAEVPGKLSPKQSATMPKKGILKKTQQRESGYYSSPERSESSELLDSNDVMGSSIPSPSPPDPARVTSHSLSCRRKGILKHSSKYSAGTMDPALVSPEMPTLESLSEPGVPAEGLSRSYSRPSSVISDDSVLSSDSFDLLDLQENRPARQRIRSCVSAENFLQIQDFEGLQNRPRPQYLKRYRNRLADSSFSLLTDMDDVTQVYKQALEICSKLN

| Structure (SMILES) | inhibition |
| --- | --- |
| CCCN1CCC(Oc2cc(Nc3nc(Nc4cccc(F)c4C(N)=O)c4cc[nH]c4n3)c(OC)cc2Cl)CC1 | 7.21% |
| COc1cc(C)c(NC(=O)CN(C)C)cc1Nc1nc(Nc2cccc(F)c2C(N)=O)c2cc[nH]c2n1 | -0.32% |
| CC1=C(C(=O)Nc2ccc3[nH]ncc3c2)C(c2ccc(Cl)c(Cl)c2)CC(=O)N1 (stereo unspecified) | -0.25% |
| CCn1c(-c2nonc2N)nc2cncc(C(=O)N3CC[C@H](N)C3)c21 | 0.02% |
| NS(=O)(=O)c1ccc(N/N=C2\C(=O)Nc3ccc(C(=O)NCCc4c[nH]cn4)cc32)cc1 | 54.2% |
| CCCN1CCC=C(c2ccc(Nc3nc(Nc4ccccc4C(N)=O)c4cc[nH]c4n3)c(C)c2)C1 | 48.4% |
| CCn1c(-c2nonc2N)nc2cncc(C(=O)N3CCNCC3)c21 | -0.04% |
| Nc1nc(-c2ccc3c(c2)C(=Cc2cc(Br)c(O)c(Br)c2)C(=O)N3)cs1 | 3.02% |
| COc1ccc2cc(-c3c(-c4ccncc4)nc(-c4ccc([S+](C)[O-])cc4)n3C)ccc2c1 (stereo unspecified) | 1.01% |
| CC(C)=Cc1cccc2c1/C(=N/Nc1ccc(S(N)(=O)=O)cc1)C(=O)N2 | 80.3% |
| CS(=O)(=O)CCNCc1nc(-c2ccc3ncnc(Nc4ccc(F)c(Cl)c4)c3c2)cs1 | 2.92% |
| NC(=O)c1ccc(-c2nc(-c3ccccn3)c(-c3ccc4c(c3)OCO4)[nH]2)cc1 | 0.4% |
| COC(=O)Nc1nc2cc(Oc3cccc(NC(=O)Nc4cc(C(F)(F)F)ccc4F)c3)ccc2[nH]1 | 0.14% |
| Cc1nnc(-c2ccc(C)c(-c3ccc(C(=O)Nc4cccc(C#N)c4)cc3)c2)o1 | 2.98% |
| COc1ccc(-c2ccncc2)cc1C(N)=O | 1.88% |
| CC(=O)Nc1cccc(C#Cc2cncnc2Nc2ccc(OCc3cccc(F)c3)c(Cl)c2)n1 | 2.57% |
| Cc1ccc(C(=O)NC2CCCCC2)cc1-c1ccc(C(=O)NCC2CC2)cc1 | 2.83% |

| Structure (SMILES) | inhibition |
| --- | --- |
| COc1ccc(-c2nn3ncccc3c2-c2ccnc(Nc3ccc(Cl)c(C(F)(F)F)c3)n2)cc1 | -1.07% |
| CC1=C(C(=O)Nc2ccc3[nH]ncc3c2)C(c2ccc(F)cc2)NC(=O)N1 (stereo unspecified) | 4.1% |
| COc1cc2ncn(-c3cc(O[C@@H](C)c4ccccc4Cl)c(C(N)=O)s3)c2cc1OC | 3.52% |
| CS(=O)(=O)CCN(CC#N)Cc1ccc(-c2ccc3ncnc(Nc4ccc(OCc5cccc(F)c5)c(Cl)c4)c3c2)o1 | 0.1% |
| O=C1NC(=O)C(c2ccccc2Cl)=C1Nc1cccc(O)c1 | 0.82% |
| COc1ccc(-c2coc3ncnc(N)c23)cc1 | 3.47% |
| CS(=O)(=O)CCNCc1ccc(-c2ccc3ncnc(Nc4ccc(OCc5ccccc5)c(Cl)c4)c3c2)o1 | 0.49% |
| COc1cc2ncn(-c3cc(O[C@H](C)c4ccccc4Cl)c(C(N)=O)s3)c2cc1OC | 24% |
| CCn1c(-c2nonc2N)nc2cnc(Oc3cccc(NC(=O)c4ccc(OCCN5CCOCC5)cc4)c3)cc21 | 5.2% |
| CCn1c(-c2nonc2N)nc2c(N3CCCC3)nccc21 | 4.51% |
| Cc1nn(C)c2cc(N(C)c3ccnc(Nc4cccc(S(N)(=O)=O)c4)n3)ccc12 | 20.6% |
| Fc1cccc(COc2ccc(Nc3ncnc4cc(-c5ccc[nH]5)sc34)cc2Cl)c1 | 2.43% |
| CCn1c(-c2nonc2N)nc2c(C#CC(C)(C)O)nc(CN3CCCC3)cc21 | -8.68% |
| O=C1Nc2ccc(C(=O)c3ccco3)cc2C1=Cc1cc(Cl)c(O)c(Cl)c1 | 2.94% |
| CC1=C(C(=O)Nc2ccc3[nH]ncc3c2)C(c2ccc3ccccc3c2)CC(=O)N1 (stereo unspecified) | 7.78% |
| Fc1cccc(COc2ccc(Nc3ncnc4sc(-c5cccs5)cc34)cc2Cl)c1 | 4.02% |
